Results: PubChem BioAssay (Tox21)
Values without a mark were called inactive. Inconclusive results are not listed. A call without a number means that no potency is given here. Activity calls are given as the source filed them. The call rests on the fitted dose curve.

Columns and labels:
[1] = biological target: Acetylcholinesterase (Homo sapiens) (UniProt P22303); test: Acetylcholinesterase (AChE) small molecule antagonists: colormetric cell-based qHTS assay (AID 1347395); further: nearly all actives have a fitted effect of over 30% in size; further: potency means the concentration at half of the fitted maximal effect
Chain of Acetylcholinesterase (Homo sapiens) (P22303 whole entry, looked up): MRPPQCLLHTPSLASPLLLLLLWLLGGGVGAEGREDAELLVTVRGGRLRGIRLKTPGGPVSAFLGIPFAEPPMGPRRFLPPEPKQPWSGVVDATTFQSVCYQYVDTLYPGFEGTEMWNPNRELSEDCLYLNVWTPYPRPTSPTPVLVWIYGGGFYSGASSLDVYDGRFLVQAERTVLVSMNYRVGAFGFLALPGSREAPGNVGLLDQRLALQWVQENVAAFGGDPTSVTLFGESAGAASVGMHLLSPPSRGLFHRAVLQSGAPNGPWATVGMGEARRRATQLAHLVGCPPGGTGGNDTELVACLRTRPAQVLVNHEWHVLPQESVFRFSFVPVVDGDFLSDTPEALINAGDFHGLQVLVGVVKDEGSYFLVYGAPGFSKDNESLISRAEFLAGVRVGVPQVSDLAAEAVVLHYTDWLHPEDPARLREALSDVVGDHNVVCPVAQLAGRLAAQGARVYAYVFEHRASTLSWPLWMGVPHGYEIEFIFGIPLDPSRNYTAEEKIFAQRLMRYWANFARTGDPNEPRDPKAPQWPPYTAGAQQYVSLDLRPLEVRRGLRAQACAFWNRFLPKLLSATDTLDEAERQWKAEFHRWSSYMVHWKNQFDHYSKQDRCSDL
Procedure, shortened: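 AChE inhibition read colorimetrically via DTNB–thiocholine in SH-SY5Y cells. Compound 30 min, substrate 90 min, both 37 C.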

[2] = biological target: Acetylcholinesterase (Homo sapiens) (UniProt P22303); test: Acetylcholinesterase (AChE) small molecule antagonists: fluorescence cell-based qHTS assay (AID 1347398); conditions: Potency: AChE activity; outcome: AChE activity; further: nearly all actives have a fitted effect of over 50% in size; further: potency means the concentration at half of the fitted maximal effect
Procedure, shortened: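 Fluorimetric cell-based assay: intact SH-SY5Y cells, 30 min compound preincubation at 37 C, acetylthiocholine substrate with thiol probe Thiolite Green, 40 min RT development, fluorescence 490/520 nm.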

[3] = biological target: Acetylcholinesterase (Homo sapiens) (UniProt P22303); test: Acetylcholinesterase (AChE) small molecule antagonists: enzyme-based qHTS assay with human liver microsomes (AID 1347399); conditions: Potency: qHTS inhibition; outcome: qHTS inhibition; further: nearly all actives have a fitted effect of over 60% in size
Procedure, shortened: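 Recombinant human AChE (50 mU/mL in the enzyme mix) and human liver microsomes (0.25 mg/mL final) were preincubated with compound and NADPH (0.25 mg/mL final) for 30 min at 37 C. Acetylthiocholine/DTNB was then added; thiocholine was read colorimetrically after 10 min at room temperature.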

[4] = biological target: Acetylcholinesterase (Homo sapiens) (UniProt P22303); test: Acetylcholinesterase (AChE) small molecule antagonists: enzyme-based qHTS assay (AID 1347397); conditions: Potency: AChE enzyme activity inhibition; outcome: AChE enzyme activity inhibition; further: nearly all actives have a fitted effect of over 55% in size
Procedure, shortened: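 Absorbance-based detection of thiocholine with DTNB served as the read-out. Recombinant human AChE was exposed to compound for 30 min at RT before a 10 min RT incubation with acetylthiocholine.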

Compound | Potency [1] | Potency [2] | Potency [3] | Potency [4]
COc1ccccc1N1CCN(CC(O)COc2cc(OC)c(OC)c(OC)c2)CC1 (configuration not stated) | inactive | inactive | inactive | –
CCCCCCCCCCCCCCCCC(C(=O)O)C(O)(CC(=O)O)C(=O)O (configuration not stated) | inactive | inactive | inactive | –
Nc1c(N=Nc2ccc(-c3ccc(N=Nc4cc(S(=O)(=O)O)c5ccccc5c4N)cc3)cc2)cc(S(=O)(=O)O)c2ccccc12 | 79.6 µM (active) | 71 µM (active) | inactive | –
CCOC(=O)/C=C/C(=O)OCC | inactive | inactive | inactive | –
Nc1nnc(-c2ccc([N+](=O)[O-])o2)o1 | inactive | inactive | inactive | –
C=CC(=O)OCCCl | inactive | inactive | inactive | –
CCCCCCCCCCCCOC(=O)c1ccc(O)cc1 | inactive | inactive | inactive | –
CCOc1nc2cccc(C(=O)OC(C)OC(=O)OC3CCCCC3)c2n1Cc1ccc(-c2ccccc2-c2nn[nH]n2)cc1 (configuration not stated) | inactive | inactive | inactive | –
C=C(C)C(=O)OCCC(F)(F)C(F)(F)C(F)(F)C(F)(F)C(F)(F)C(F)(F)F | inactive | inactive | inactive | –
Nc1ccn(C2CO[C@H](CO)O2)c(=O)n1 (some centres not stated) | inactive | – | inactive | –
CC/C(=C(/c1ccc(O)cc1)c1ccc(OCCN(C)C)cc1)c1ccccc1 | 41.7 µM (active) | – | inactive | –
COC(=O)Nc1nc2ccc(C(=O)c3ccccc3)cc2[nH]1 | inactive | inactive | inactive | –
Clc1ccc(C(Cn2ccnc2)OCc2c(Cl)cccc2Cl)c(Cl)c1 (configuration not stated) | inactive | – | inactive | –
O=C(O)c1cccc(N(Cc2cccnc2)c2ccc(OC(F)F)c(OC(F)F)c2)c1 | – | – | – | inactive
CCCCCN=C(N)N/N=C/c1c[nH]c2ccc(OC)cc12 | inactive | – | inactive | –
CN1CCCN=C1/C=C/c1cccs1 | 15.5 µM (active) | – | inactive | –
CCCC(=O)OC[C@@H](OC(=O)CCC)[C@@H](OC(=O)CCC)[C@H](Cn1c2nc(=O)[nH]c(=O)c-2nc2cc(C)c(C)cc21)OC(=O)CCC | inactive | – | inactive | –
CCCCCCCCCC[N+](C)(CCCCCCCCCC)CCC[Si](OC)(OC)OC | inactive | – | inactive | –
COc1cc(N)c(Cl)cc1C(=O)NC1CCN(Cc2ccccc2)CC1 | 17.4 µM (active) | – | inactive | –
C=C(C)C1CC=C(C)C(O)C1 (configuration not stated) | inactive | inactive | inactive | –
Clc1ccc(C(Cn2ccnc2)OCc2ccsc2Cl)c(Cl)c1 (configuration not stated) | inactive | – | inactive | –
